In PubChem BioAssay AID463195 (Sanford-Burnham Center for Chemical Genomics, 2010) one finds inhibition data, which are given here for 95 compounds.

Out of some 330,000 compounds screened, about 4,600 (1.4%) were called active. Many of the other results were omitted from the sample, so actives are more common in it than they were. A number with no mark means an inactive call.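 How the source made its calls: active means inhibition of 40% or more at the single tested concentration; inactive means the rest.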

The test is described as follows: growth inhibitors of isogenic TIM10 control yeast, primary screen, counter-screen for tim10-1 yeast inhibitor project, luminescence, uHTS (AID 463195).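 Further: wild-type TIM10 isogenic control strain grown at permissive 25 °C; 0% = DMSO yeast wells and 100% = minimal medium wells without yeast.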 As to conditions: S. cerevisiae TIM10 strain growth, BacTiter-Glo luminescence, 24 h; at 10 µM; active compounds read high. A general note: The purpose of a counterscreen is to sort out artefacts and off-target activity.
Consider `COc1ccc(OCC(=O)OCCN(C)C)cc1`, for which the inhibition (as a rule, the relative decrease from the control value, in per cent) is 6.08%. On to `Cn1c(Cc2csc(N)n2)nnc1SC/C=C/c1ccccc1`, for which the inhibition was 7.09%. `C[C@H](NC(=O)OC(C)(C)C)c1nnc(SCC(=O)Nc2ccc(Br)cc2)o1`: the inhibition is 9.84%.

Turning to `O=C(NCCCCc1ccccc1)C1CC(c2ccc([N+](=O)[O-])cc2)=NO1` (stereo not given), the inhibition was -15.3%. Consider `COc1ccc(C(=O)Nc2ccccc2C(=O)N/N=C/c2ccc(O)c(OC)c2)cc1`, for which the inhibition is 93.2% (active). Regarding `COc1cc2cc(CN(CCN3CCCC3)C(=O)Nc3ccccc3Cl)c(=O)[nH]c2cc1OC`, the inhibition is 1.82%. As to `Cc1nc(-c2ccc(NC(=O)c3cccs3)cc2)cs1`, the inhibition was 49.5% (active).

Take `COc1cc(C(=O)NN(CCC#N)C2=NS(=O)(=O)c3ccccc32)cc(OC)c1OC`: the inhibition is 8.55%. Consider `Cn1c(=O)cc(OCCCC(=O)N2CCN(c3ccccn3)CC2)c2ccccc21`, for which the inhibition was 13.5%. Turning to `O=c1ccc2cc(S(=O)(=O)Nc3ccccc3F)ccc2o1`, the inhibition was 4.92%. With `O=C(/C=C/Nc1ccccc1)c1cnc(-c2ccccc2)s1`, the inhibition was 3.58%. In the case of `c1ccc(C2=Nc3cccc4cccc(c34)N2)cc1`, the inhibition is 42.2% (active). On to `CC(=C/c1ccccc1)/C=N/NC(=O)c1cc(C)oc1C`, for which the inhibition was 9.24%. Regarding `CC(C)(C)c1nnc(NC(=O)C2c3ccccc3Oc3ccccc32)s1`, the inhibition is 29.5%. For `Cc1ccc(OCC(=O)Nc2cccc3c2CCCC3)cc1C`, the inhibition was 28.1%.

For `O=S(=O)(NC1CCCCC1)c1ccc(F)c2ccccc12`, the inhibition was 48.4% (active). In the case of `COc1ccc(C(=O)O/N=C(\N)Cc2ccc(Cl)cc2Cl)cc1OC`, the inhibition is 85.8% (active).

With `Cc1ccc(NNC(=O)c2c(F)cccc2Cl)cc1Cl`, the inhibition was 11.3%. Turning to `COc1cccc(N(C(=O)c2ccn[nH]2)C2(C(=O)Nc3c(C)cccc3C)CCCCC2)c1`, the inhibition is 17.6%. As for `N#Cc1cccc(CN2CCC(=O)N([C@H](CO)c3ccccc3)CC2)c1`, the figure is 12.1%. As for `O=C(/C=C/c1ccc(Cl)cc1Cl)c1cccnc1`, the figure is 8.99%; as for `O=C1c2ccccc2S(=O)(=O)N1CC(O)Cn1c2ccccc2c2ccccc21` (stereo not given), 79.5% (active).

As for `COc1ccc(Cl)cc1N(CC(=O)N1CCCCC1)S(C)(=O)=O`, the inhibition was 1.46%. With `O=C(CNC(=O)c1ccccc1Br)NNC(=O)c1cccs1`, the inhibition is 3.43%. As to `O=C(CSc1ccc(-c2ccco2)nn1)Nc1cccc(F)c1`, the inhibition was 6.71%. As for `Cn1c2ccccc2c2c(C(=O)N3CCN(c4ccc(F)cc4)CC3)cn(C3CCCC3)c(=O)c21`, the figure is 37.3%.

In the case of `Oc1ccc2ccc3cccc[n+]3c2c1`, the inhibition is -22.6%.

For `CC(=O)CSc1nnc(CSc2ncccn2)n1C1CCCCC1`, the inhibition is 3.42%. On to `COc1ccc(S(=O)(=O)NCCc2cc3ccc(C)c(C)c3[nH]c2=O)cc1`, for which the inhibition was 5.58%. Take `CN1CCC2(CC1)NC(=O)NC2=O`: the inhibition is -10.9%. For `CCn1nc(C)c(CNC(=O)C2CCC(=O)N(Cc3cccc(F)c3)C2)c1C` (stereo not given), the inhibition is -0.612%. For `COc1ccccc1Oc1ccc(N2CC(C(=O)OCC(=O)c3ccc(F)cc3)CC2=O)cc1` (stereo not given) the value was 19.9%.

In the case of `Cc1ccnc(SCC(=O)Nc2cccc(S(=O)(=O)N3CCOCC3)c2)n1`, the inhibition is -2.35%.

Consider `O=[N+]([O-])c1ccccc1/C=C/CN1CCCC(CO)C1` (stereo not given), for which the inhibition is -25%. Regarding `COc1ccccc1OCCC(=O)OCC(=O)NCc1ccccc1`, the inhibition was 9.81%. As for `CCc1cc(C(N)=O)c(NC(=O)c2ccc(OC)cc2)s1`, the inhibition was 48.7% (active). In the case of `CCN(CC)C(=O)c1sc2nc(-c3ccccc3)ccc2c1N`, the inhibition is 18.6%. `COc1ccccc1/C=C/CN1CCC(CO)(Cc2ccccc2)CC1`: the inhibition is -1.7%. On to `COc1ccc(CN2CCC(n3nccc3NC(=O)CCCc3ccccc3)CC2)cc1C`, for which the inhibition was 4.88%. On to `O=C(Nc1ccc(Br)cn1)c1ccc([N+](=O)[O-])cc1Cl`, for which the inhibition is 14.3%. With `CN(CC(=O)NCCc1ccccc1)S(=O)(=O)c1cnc[nH]1`, the inhibition is -7.58%.

For the compound `COc1cc(CC(=O)N2CCC(n3nccc3NC(=O)C3CC3)CC2)cc(OC)c1OC`, the inhibition was -1.91%. Turning to `COc1ccc(-n2cc(-c3ccccc3)c3c(=S)nc[nH]c32)cc1`, the inhibition is 33.8%. Take `NC(=S)Nc1c(Cl)cccc1Cl`: the inhibition was -2.06%. As for `Cc1ccc(-c2noc(C3CCCN(C(=O)c4cccc(Cl)c4)C3)n2)o1` (stereo not given), the figure is -12.1%. As for `CCOc1ccc(N(CC(=O)NCC2CCCO2)S(=O)(=O)c2ccc(C)cc2)cc1` (stereo not given), the figure is 16.8%; as for `COCCOC(=O)C1=C(C)N=c2s/c(=C\c3cccs3)c(=O)n2C1c1cccs1` (stereo not given), 21.4%. Regarding `COC(=O)CNc1nc(Cl)nc(N2CCC(C)CC2)n1`, the inhibition was -3.85%.

Turning to `Cc1ccc(C(C)C)c(OCc2nnc(SCC(=O)Nc3nccs3)n2C)c1`, the inhibition is -14%. As for `Nc1ccc(-c2nnc(-c3ccccc3)o2)cc1`, the inhibition is 8.79%.

Take `Fc1ccc(-n2c(Cc3ccccc3)nnc2SCc2nc(-c3ccc(Cl)cc3)no2)cc1`: the inhibition was 41% (active). Take `O=C(Nc1nnc(SCc2c(Cl)cccc2Cl)s1)C1CCCO1` (stereo not given): the inhibition was 43% (active).

`NC(=O)C[n+]1cccc(C(N)=O)c1`: the inhibition was 13.2%. As for `O=C(Nc1ccc(N2CCN(C(=O)c3ccccc3)CC2)c(Cl)c1)c1ncn[nH]1`, the figure is -12.4%; as for `O=S(=O)(NC(=S)Nc1ccccc1)c1ccc(F)cc1`, -5.64%; as for `CC(=O)Cc1nsc(NC(=O)c2ccc(Cl)cc2Cl)n1`, 45.2% (active). For the compound `CCn1c(CSCc2c(Cl)cccc2Cl)n[nH]c1=S`, the inhibition is 53.7% (active). For `CCCCNC(=O)C1CCC(=O)N1CCc1ccccc1` (stereo not given), the inhibition was -1.71%. As for `CSCCC(NS(=O)(=O)c1ccc(C)cc1)C(=O)N1CCCC1` (stereo not given), the figure is -9.58%; as for `O=C(CN1CCCCC1)NC(=O)Nc1ccccc1F`, -12.6%; as for `Cc1cccc(C)c1NC(=O)CCCSc1nnc(-c2ccco2)n1-c1ccccc1`, 7.48%. With `S=C(NCCCc1ccccc1)Nc1ccc(Br)cc1`, the inhibition was 43.1% (active). For `CC1CN(C(=O)c2ccc([N+](=O)[O-])s2)CC(C)O1` (stereo not given) the value was 6.54%; for `O=C(Nc1ccccc1)/C(=C\c1ccco1)NC(=O)c1ccco1`, -2.56%. Consider `COc1ccc(OC)c(C(=O)c2ccc(C(=O)N3CCN(Cc4csc(C)n4)CC3)cc2)c1`, for which the inhibition is -9.33%. In the case of `CCCCn1nc(C(=O)Nc2ccc(S(=O)(=O)Nc3ncccn3)cc2)c2ccccc2c1=O`, the inhibition was 6.41%. Turning to `O=C(O)Cc1csc(NC(=O)CSc2nnnn2-c2ccc(O)cc2)n1`, the inhibition was -3.77%. As to `Cc1ccc(C(=O)/C=C/c2c(C)nn(-c3ccccc3)c2Cl)cc1`, the inhibition is 29.3%. Consider `Cc1cccc(C(=O)NCC(=O)OCC(=O)N(C)CC(=O)Nc2ccccc2Cl)c1`, for which the inhibition is -5.14%. `N/C(=N\OC(=O)CC1CCCCC1)c1ccccc1`: the inhibition was 38%. Turning to `CCN(CC)CCN(C(=O)c1ccc(N2C(=O)CCC2=O)cc1)c1nc2cc3c(cc2s1)OCO3`, the inhibition was -10.9%. `CC(c1ccccc1)n1c(NCCCn2ccnc2)nc2c1c(=O)[nH]c(=O)n2C` (stereo not given): the inhibition is 1.78%. For `CSc1nnc2ccc(-c3ccc(C)cc3)nn12` the value was 7.14%; for `COC(C[C@@H](O)C[C@H](O)[C@H](C)OCc1ccccc1)OC`, -0.06%. As to `COc1ccc(Nc2cc(=O)oc3ccccc23)cc1`, the inhibition was -15.1%. As to `Cc1cccc(NC(=S)NC23CN4CN(CN(C4)C2)C3)c1`, the inhibition was -11.6%.

Consider `CC(=O)c1ccc(Oc2cc(C)nc(-n3nc(C)cc3C)n2)cc1`, for which the inhibition was 17.9%. For `CCN(CC)P(=O)(/C(Cl)=C\Nc1c(C)n(C)n(-c2ccccc2)c1=O)N(CC)CC` the value was 2.07%. `COc1cc(NC(=O)c2cccs2)ccc1NC(=O)c1ccccc1Cl`: the inhibition is 40.9% (active). For `Cc1ccccc1C(=O)NC(=S)Nc1ccc(N2CCN(C(=O)c3ccccc3)CC2)cc1` the value was -9.29%; for `Cc1cc(=O)n2nc(N3CCCC(C(=O)N4CCN(C)CC4)C3)sc2n1` (stereo not given), 2.79%. `O=C1c2ccccc2C(=O)c2c1cccc2N1CCN(C/C=C/c2ccccc2)CC1`: the inhibition was 38.5%. For the compound `Cc1noc(C)c1NC(=O)Nc1cccc2c1O[C@H](CN(C)S(=O)(=O)c1c(C)noc1C)[C@@H](C)CN([C@H](C)CO)C2=O`, the inhibition was 9.51%.

In the case of `CNC(=S)NNC(=O)c1oc2nc(-c3ccccc3)cc(-c3ccco3)c2c1N`, the inhibition was 2.74%. `COc1ccc(/C(N)=N/OC(=O)CCCc2ccccc2)cc1`: the inhibition is 48.1% (active). For the compound `S=C(NCc1ccc(Cl)cc1)NC12CC3CC(CC(C3)C1)C2`, the inhibition was 61.1% (active). Regarding `Cc1nnnn1/C(=C\c1ccccc1)C(=O)OCC(=O)N1CC2(C)CC1CC(C)(C)C2` (stereo not given), the inhibition was 62.3% (active). Take `Cc1cc(Cl)nc(NC(=O)Nc2cccc(Cl)c2)n1`: the inhibition is 3.22%. For `O=C(Nc1cccc(Cl)c1)OCc1ccccn1`, the inhibition was 47.9% (active). For `CCCCCC(=O)Nc1ccc(-c2cn3cccnc3n2)cc1`, the inhibition is 33.6%. Regarding `Cc1ccc(CCN2CC(C(=O)O)CC2=O)cc1` (stereo not given), the inhibition was -9.17%. In the case of `COc1cccc(C(C(=O)NC2CCCC2)N(C(=O)c2ccco2)c2cccc(C(C)=O)c2)c1OC` (stereo not given), the inhibition was 11.8%. Consider `NS(=O)(=O)c1ccc(NC(=S)Nc2ccc(Br)c(Cl)c2)cc1`, for which the inhibition is 42.9% (active). As for `CNC(=S)N/N=C/c1cn(Cc2ccc(C)cc2)c2ccccc12`, the inhibition was 51.4% (active). As for `O=C(Nc1ccncc1)c1ccc(Cl)c([N+](=O)[O-])c1`, the inhibition is -47.9%.
